{
  "source": "the supplement of paper PMC9588786",
  "note": "± gives the standard deviation of the averaged measurements.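 Further: viability read as CCK-8 absorbance at 450 nm in cells co-exposed to the GPX4 inhibitor RSL3, relative to a 0.01% DMSO vehicle control.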",
  "data": [
    {"test_system": "HT-1080", "assay": "relative cell viability with RSL3 co-treatment (fraction of control); higher = stronger protection from RSL3-induced ferroptosis (higher viability)", "conditions": "10 µM", "values": [
      {"smiles": "CCCNC(=O)Nc1ccc(Oc2ncnc3cc(OC)c(OC)cc23)cc1Cl", "relative cell viability": "0.757 ± 0.42"},
      {"smiles": "COc1cc2ncnc(Nc3cccc(Cl)c3)c2cc1OC", "note": "[AG-1478 (Tyrphostin AG-1478)]", "relative cell viability": "0.68 ± 0.2"},
      {"smiles": "CS(=O)(=O)c1ccc(-c2cnc(N)c(C(=O)Nc3ccccc3)n2)cc1", "relative cell viability": "0.713 ± 0.05"},
      {"smiles": "CS(=O)(=O)c1cccc(CNc2nc(Nc3ccc4c(c3)CCC(=O)N4)ncc2C(F)(F)F)c1", "relative cell viability": "0.91 ± 0.085"},
      {"smiles": "N#Cc1c(Oc2ccc(F)c(NC(=O)Cc3cccc(C(F)(F)F)c3)c2)ccc2nc(NC(=O)C3CC3)sc12", "relative cell viability": "0.797 ± 0.032"},
      {"smiles": "CN1CCN(c2ccc(C(=O)Nc3n[nH]c4ccc(Cc5cc(F)cc(F)c5)cc34)c(NC3CCOCC3)c2)CC1", "note": "[Entrectinib (RXDX-101)]", "relative cell viability": "0.537 ± 0.045"},
      {"smiles": "CN1CC[C@H](c2c(O)cc(O)c3c(=O)cc(-c4ccccc4Cl)oc23)[C@H](O)C1", "note": "[Flavopiridol (Alvocidib)]", "relative cell viability": "0.49 ± 0.13"},
      {"smiles": "Cc1cc(C)c(/C=C2\\C(=O)Nc3ccccc32)[nH]1", "note": "[Semaxanib (SU5416)]", "relative cell viability": "0.983 ± 0.15"},
      {"smiles": "N#Cc1c(NC(=O)c2cccc3ccccc23)sc2c1CCCC2", "note": "[JNK Inhibitor IX]", "relative cell viability": "0.573 ± 0.049"},
      {"smiles": "Cc1cc(Nc2cc(CN3CCOCC3)c3nc(C)c(Cc4ccc(Cl)cc4F)n3n2)n[nH]1", "relative cell viability": "0.383 ± 0.095"},
      {"smiles": "COCC(=O)NC/C=C/c1ccc2ncnc(Nc3ccc(Oc4ccc(C)nc4)c(C)c3)c2c1", "relative cell viability": "0.647 ± 0.095"},
      {"smiles": "CC(=O)Nc1cccc(-n2c(=O)n(C3CC3)c(=O)c3c(Nc4ccc(I)cc4F)n(C)c(=O)c(C)c32)c1", "relative cell viability": "0.78 ± 0.052"},
      {"smiles": "O=C1Nc2ccc(I)cc2/C1=C/c1cc(Br)c(O)c(Br)c1", "relative cell viability": "0.573 ± 0.2"},
      {"smiles": "Cn1cc(/C=C2\\C(=O)Nc3cccnc32)c2ccccc21", "relative cell viability": "0.927 ± 0.015"},
      {"smiles": "Cc1nc(NC(=O)N2CCC[C@H]2C(N)=O)sc1-c1ccnc(C(C)(C)C(F)(F)F)c1", "note": "[Alpelisib (BYL719)]", "relative cell viability": "0.827 ± 0.015"},
      {"smiles": "Oc1c2ccccc2c2c3c(cccc13)N=N2", "relative cell viability": "0.71 ± 0.036"},
      {"smiles": "NC[C@@](O)(c1ccc(Cl)cc1)c1ccc(-c2cn[nH]c2)cc1", "relative cell viability": "0.687 ± 0.22"},
      {"smiles": "N#Cc1c(O)c2c(-c3ccc(-c4ccccc4O)cc3)csc2[nH]c1=O", "relative cell viability": "0.793 ± 0.046"},
      {"smiles": "CNC(=O)c1nn(C)c2c1C(C)(C)Cc1cnc(Nc3ccc(N4CCN(C)CC4)cc3)nc1-2", "relative cell viability": "0.723 ± 0.16"},
      {"smiles": "CC1(COc2ccc3c(c2)ncn3-c2ccc3cccc(N4CCC(N)CC4)c3n2)COC1", "relative cell viability": "0.683 ± 0.27"},
      {"smiles": "Cn1cc(-c2ccc3ncc(Cc4ccc5ncccc5c4)n3n2)cn1", "relative cell viability": "0.727 ± 0.11"},
      {"smiles": "O=C(NOC[C@H](O)CO)c1ccc(F)c(F)c1Nc1ccc(I)cc1F", "relative cell viability": "0.897 ± 0.032"},
      {"smiles": "CCCCCCCCCCCCCCCCOP(=O)([O-])OCC[N+](C)(C)C", "note": "[Miltefosine]", "relative cell viability": "0.6 ± 0.13"},
      {"smiles": "CN1CCN(Cc2ccc(-c3cnc4[nH]cc(-c5ccc6[nH]ccc6c5)c4c3)cc2)CC1", "relative cell viability": "0.497 ± 0.04"},
      {"smiles": "Cc1cc(O)c2c(c1)C(=O)c1cccc(O)c1C2=O", "note": "[Chrysophanic Acid]", "relative cell viability": "0.6567 ± 0.0058"},
      {"smiles": "CCCNC(=O)c1cn2ncnc(Nc3cc(C(=O)NC4CC4)ccc3C)c2c1C", "relative cell viability": "0.78 ± 0.04"},
      {"smiles": "CNC(=O)c1cc(Oc2ccc(NC(=O)Nc3cc(C(C)(C)C)nn3-c3ccc4ncccc4c3)c(F)c2)ccn1", "note": "[Rebastinib (DCC-2036)]", "relative cell viability": "0.3 ± 0.085"},
      {"smiles": "Nc1nc(N)c(N=O)c(OCC2CCCCC2)n1", "relative cell viability": "0.82 ± 0.01"},
      {"smiles": "CO[C@H]1C[C@@H]2CC[C@@H](C)[C@@](O)(O2)C(=O)C(=O)N2CCCC[C@H]2C(=O)O[C@H]([C@H](C)C[C@@H]2CC[C@@H](O)[C@H](OC)C2)CC(=O)[C@H](C)/C=C(\\C)[C@@H](O)[C@@H](OC)C(=O)[C@H](C)C[C@H](C)/C=C/C=C/C=C/1C", "note": "[Rapamycin (Sirolimus)]", "relative cell viability": "0.387 ± 0.085"},
      {"smiles": "NC(=O)c1cnc(N[C@@H]2CCCC[C@@H]2N)nc1Nc1cccc(-n2nccn2)c1", "relative cell viability": "0.56 ± 0.11"},
      {"smiles": "Cc1ccc(NC(=O)c2cccc(N(C)C)c2)cc1NC(=O)c1ccc(O)cc1", "relative cell viability": "0.587 ± 0.15"},
      {"smiles": "CC(C)c1cnn2c(NCc3ccccc3)cc(NCCCCCCN)nc12", "relative cell viability": "0.623 ± 0.085"},
      {"smiles": "COc1cc2ncnc(Oc3ccc(CC(=O)Nc4cnn(C(C)C)c4)cc3)c2cc1OC", "relative cell viability": "0.643 ± 0.33"},
      {"smiles": "CCN1CCN(Cc2ccc(-c3cc4c(N[C@H](C)c5ccccc5)ncnc4[nH]3)cc2)CC1", "relative cell viability": "0.49 ± 0.02"},
      {"smiles": "CS(=O)(=O)CCNCc1ccc(-c2ccc3ncnc(Nc4ccc(OCc5cccc(F)c5)c(Cl)c4)c3c2)o1", "note": "[Lapatinib]", "relative cell viability": "1.21 ± 0.064"},
      {"smiles": "CCCS(=O)(=O)Nc1ccc(F)c(C(=O)c2c[nH]c3ncc(Cl)cc23)c1F", "relative cell viability": "0.64 ± 0.036"},
      {"smiles": "Cn1ncc(Cl)c1-c1cc(C(=O)N[C@H](CN)Cc2ccc(F)c(F)c2)oc1Cl", "relative cell viability": "0.753 ± 0.07"},
      {"smiles": "CCOC(=O)c1cnc2ccc(-c3cncc(NS(=O)(=O)c4ccccc4)c3)cn12", "relative cell viability": "0.717 ± 0.09"}
    ]}
  ]
}
